A short description of experiment [1]: Quantitative High-Throughput drug screen in 47 multiple myeloma cell lines against the NCATS MIPE library collection: KMM1_JCRB cell viability assay (AID 1918960). Note: nearly all actives have a fitted effect of over 30% in size. The gist of the method: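 Here, 48 h treatment with MIPE 4.0 agents at 37 °C preceded an ATP luminescence read. Plating density was 500 cells per well.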
A short description of experiment [2]: Quantitative High-Throughput drug screen in 47 multiple myeloma cell lines against the NCATS MIPE library collection: Karpas417_ECACC cell viability assay (AID 1918961). The conditions noted are these: Karpas417 myeloma viability, CellTiter-Glo ATP luminescence, 48 h; viability (% of DMSO): at 45.8 µM (top of the series). The procedure, abridged:
(§1)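 Myeloma cell lines, 500 cells per well, exposed to MIPE 4.0 library compounds for 48 h at 37C, 5% CO2. Viability from ATP by CellTiter-Glo luminescence; normalised to DMSO (100%) and media-only (0%) wells.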
In general terms: In ATP-based viability assays light output follows the ATP content of the culture.

Experiment [3] can be described thus: Quantitative High-Throughput drug screen in 47 multiple myeloma cell lines against the NCATS MIPE library collection: KHM11_PLB cell viability assay (AID 1918962). Note: nearly all actives have a fitted effect of over 35% in size. The procedure, abridged:
as §1

Experiment [4] is described as follows: Quantitative High-Throughput drug screen in 47 multiple myeloma cell lines against the NCATS MIPE library collection: JIM3_ECACC cell viability assay (AID 1918963; note: nearly all actives have a fitted effect of over 35% in size). The procedure, abridged: as §1
Experiment [5] is described as follows: Quantitative High-Throughput drug screen in 47 multiple myeloma cell lines against the NCATS MIPE library collection: JJN3_DSMZ cell viability assay (AID 1918966; note: nearly all actives have a fitted effect of over 50% in size). The gist of the method:
(§2)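 Relative luminescence from CellTiter-Glo served as the viability signal, referenced to DMSO-treated (100%) and cell-free medium (0%) controls. Treatment lasted 48 hours at 37C with 500 cells per well.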

Experiment [6] is described as follows: Quantitative High-Throughput drug screen in 47 multiple myeloma cell lines against the NCATS MIPE library collection: H1112_PLB cell viability assay (AID 1918967; note: nearly all actives have a fitted effect of over 30% in size). The procedure, abridged:
as §2

Experiment [7] is described as follows: Quantitative High-Throughput drug screen in 47 multiple myeloma cell lines against the NCATS MIPE library collection: Karpas25_ECACC cell viability assay (AID 1918968; note: nearly all actives have a fitted effect of over 35% in size). The gist of the method:
as §2

Experiment [8] is described as follows: Quantitative High-Throughput drug screen in 47 multiple myeloma cell lines against the NCATS MIPE library collection: KMS27_JCRB cell viability assay (AID 1918970). Note: nearly all actives have a fitted effect of over 30% in size. The procedure, abridged: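 Each line is seeded at 500 cells per well and treated with library compounds for 48 hours under 37 °C, 5% CO2. CellTiter-Glo is then added for 5 min at room temperature before median relative luminescence is recorded.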

Experiment [9] in a line: Quantitative High-Throughput drug screen in 47 multiple myeloma cell lines against the NCATS MIPE library collection: KMS12BM_JCRB cell viability assay (AID 1918971). Note: nearly all actives have a fitted effect of over 35% in size. The gist of the method: (§3)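 qHTS of the MIPE 4.0 collection: 500 myeloma cells/well, 48 h drug exposure at 37C in 5% CO2, then CellTiter-Glo for 5 min at room temperature before luminescence reading.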
Experiment [10] can be described thus: Quantitative High-Throughput drug screen in 47 multiple myeloma cell lines against the NCATS MIPE library collection: KMS12PE_JCRB cell viability assay (AID 1918972). Note: nearly all actives have a fitted effect of over 30% in size. The gist of the method:
as §1

A short description of experiment [11]: Quantitative High-Throughput drug screen in 47 multiple myeloma cell lines against the NCATS MIPE library collection: KMS20_JCRB cell viability assay (AID 1918973). Note: nearly all actives have a fitted effect of over 45% in size. The gist of the method: as §2
Experiment [12] is described as follows: Quantitative High-Throughput drug screen in 47 multiple myeloma cell lines against the NCATS MIPE library collection: KMS21BM_JCRB cell viability assay (AID 1918974). The note with it: ATP luminescence, 48 h; viability: at 45.8 µM (top of the series) unless noted. The procedure, abridged: as §2
The nature of experiment [13]: Quantitative High-Throughput drug screen in 47 multiple myeloma cell lines against the NCATS MIPE library collection: KMS26_JCRB cell viability assay (AID 1918975). Note: nearly all actives have a fitted effect of over 45% in size. The gist of the method: as §3
Experiment [14] can be described thus: Quantitative High-Throughput drug screen in 47 multiple myeloma cell lines against the NCATS MIPE library collection: MMM1_PLB cell viability assay (AID 1918976). Note: nearly all actives have a fitted effect of over 35% in size. The gist of the method: (§4)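 500 cells/well per myeloma line exposed to pinned MIPE 4.0 compounds for 48 h at 37 °C, 5% CO2. Viability read as ATP by CellTiter-Glo luminescence, normalised to DMSO-only (100%) and media-only (0%) wells.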

The nature of experiment [15]: Quantitative High-Throughput drug screen in 47 multiple myeloma cell lines against the NCATS MIPE library collection: MOLP8_DSMZ cell viability assay (AID 1918977). Note: nearly all actives have a fitted effect of over 45% in size. The procedure, abridged:
as §4

Experiment [16] is described as follows: Quantitative High-Throughput drug screen in 47 multiple myeloma cell lines against the NCATS MIPE library collection: NCIH929_DSMZ cell viability assay (AID 1918978). Note: nearly all actives have a fitted effect of over 35% in size. The procedure, abridged:
as §4

A short description of experiment [17]: Quantitative High-Throughput drug screen in 47 multiple myeloma cell lines against the NCATS MIPE library collection: OCIMY1_PLB cell viability assay (AID 1918979). Note: nearly all actives have a fitted effect of over 35% in size. The procedure, abridged: as §4
Experiment [18] in a line: Quantitative High-Throughput drug screen in 47 multiple myeloma cell lines against the NCATS MIPE library collection: MM1S_ATCC cell viability assay (AID 1918980). Note: nearly all actives have a fitted effect of over 45% in size. The gist of the method: as §4
Experiment [19] can be described thus: Quantitative High-Throughput drug screen in 47 multiple myeloma cell lines against the NCATS MIPE library collection: JIM1_ECACC cell viability assay (AID 1918964). The gist of the method: as §2
Experiment [20] can be described thus: Quantitative High-Throughput drug screen in 47 multiple myeloma cell lines against the NCATS MIPE library collection: INA6_PLB cell viability assay (AID 1918965; note: nearly all actives have a fitted effect of over 55% in size). The procedure, abridged:
as §1

Records with an inconclusive call do not appear. The source made the active and inactive calls. Calls come from the whole dose curve; as a rule, active = well fitted curve in the direction sought with a large enough effect; inconclusive = small, poorly fitted or top-dose-only effect, or another doubt; inactive = no such curve, though single readings can be large; an effect the other way counts as inactive or inconclusive.
Potency is the fitted concentration of half-maximal effect.

In the case of `CN1CCN(c2ccc3nc(-c4c(N)c5c(F)cccc5[nH]c4=O)[nH]c3c2)CC1`, the Potency in [1] is 16600 nM (active); in experiment [2], 8330 nM (active); in experiment [3], 2090 nM (active); in [4], 13200 nM (active); in [5] it was 20900 nM (active); in [6], 7430 nM (active). The Potency in [7] is 2640 nM (active); in experiment [8], 7430 nM (active); in [9] it was 16600 nM (active); in experiment [10], 5900 nM (active); in experiment [11] it was 1320 nM (active); in experiment [12] it was 4690 nM (active). Moreover, the Potency in experiment [13] is 29600 nM (active); in experiment [14] it was 20900 nM (active); in experiment [15], 5900 nM (active); in experiment [16], 2350 nM (active); in experiment [17] it was 18700 nM (active); in experiment [18] it was 16600 nM (active).
`CCNC(=O)Nc1ccc2ncc(Nc3ccc(C)cc3)nc2n1`: the Potency is 2640 nM (active) in [1]; 59 nM (active) in experiment [2]; 3720 nM (active) in experiment [3]; 4690 nM (active) in [4]; 935 nM (active) in experiment [19]; 5900 nM (active) in experiment [7]. The Potency was 526 nM (active) in experiment [8], 2350 nM (active) in [10], 14800 nM (active) in experiment [14] and 7430 nM (active) in experiment [16].
As to `C[C@]12CC[C@H](O)CC1=CCC1C2CC[C@]2(C)C(n3cnc4ccccc43)=CCC12` (stereo partly drawn), the Potency entry in [1], in experiment [4], in experiment [6], in experiment [7], in experiment [8] and in experiment [10] was “inactive” in each case. In addition, the Potency result in experiment [11] and in experiment [17] was “inactive” throughout. Also, in experiment [2], the viability (% of DMSO) was 109% (active). The Potency in experiment [9] is 18700 nM (active).
Take `Cc1ccc(-c2ncn(-c3ccc(Nc4nccc(-c5cccc(N6CCOCC6)c5)n4)cc3)n2)cn1`: the Potency in experiment [1] is 105 nM (active); in experiment [2], 29.6 nM (active); in experiment [3] it was 118 nM (active); in experiment [4] it was 235 nM (active); in [19], 66.2 nM (active); in [5] it was 235 nM (active). For the same molecule, the Potency in experiment [6] is 105 nM (active); in experiment [7], 83.3 nM (active); in experiment [8], 46.9 nM (active); in experiment [9], 83.3 nM (active); in [10] it was 59 nM (active); in [11], 83.3 nM (active). The Potency was 29.6 nM (active) in experiment [12]; 469 nM (active) in [13]; 2350 nM (active) in experiment [14]; 93.5 nM (active) in experiment [15]; 662 nM (active) in experiment [17]; 148 nM (active) in experiment [18].
Take `C[C@]1(CO)CN(c2cc(C(=O)Nc3ccc4c(c3)-c3c(c(C(N)=O)nn3-c3ccc(F)cc3)CC4)c(Cl)cn2)C[C@@]1(C)CO`: the Potency in [1] was 209 nM (active); in [2], 2640 nM (active); in experiment [3] it was 4180 nM (active); in experiment [19], 11800 nM (active); in experiment [6] it was 11800 nM (active); in [7] it was 14800 nM (active). Also, the Potency was 5.3 nM (active) in experiment [8]; 16600 nM (active) in experiment [9]; 5260 nM (active) in experiment [11]; 5260 nM (active) in experiment [12]; 14800 nM (active) in experiment [14]; 9350 nM (active) in [16]. For the same molecule, the Potency in [18] was 14800 nM (active). The Potency entry in experiment [17] was “inactive”.
For `CC=CC1=C(C(=O)O)N2C(=O)[C@H](NC(=O)[C@H](N)c3ccc(O)cc3)[C@@H]2SC1`, the Potency result in [1], in experiment [2], in experiment [5], in [9], in [10] and in experiment [15] was “inactive” each time. Moreover, the Potency in experiment [11] was 26400 nM (active); in [18] it was 14800 nM (active).
For `CC(C)c1ccc(Cn2ccc3c4c(N)nc(NC5CC5)nc4ccc32)cc1`, the Potency in [1] was 2350 nM (active); in [2] it was 10500 nM (active); in [3], 14800 nM (active); in experiment [4] it was 148 nM (active); in experiment [19], 1870 nM (active); in experiment [5] it was 8330 nM (active). Moreover, the Potency in experiment [6] is 9350 nM (active); in [7] it was 5900 nM (active); in experiment [8] it was 372 nM (active); in [9], 7430 nM (active); in experiment [10] it was 833 nM (active); in experiment [11], 3720 nM (active). Further, the Potency in experiment [12] was 1320 nM (active); in experiment [13], 10500 nM (active); in [15], 13200 nM (active); in experiment [16], 13200 nM (active); in [17], 14800 nM (active); in experiment [18] it was 10500 nM (active).
With `C[C@@]12O[C@@H](C[C@]1(O)CO)n1c3ccccc3c3c4c(c5c6ccccc6n2c5c31)CNC4=O`, the Potency is 526 nM (active) in experiment [1]; 66.2 nM (active) in [3]; 526 nM (active) in [4]; 74.3 nM (active) in experiment [20]; 418 nM (active) in experiment [5]; 1480 nM (active) in experiment [6]. Also, the Potency is 296 nM (active) in [7]; 1480 nM (active) in experiment [9]; 148 nM (active) in [11]; 5900 nM (active) in experiment [13]; 3320 nM (active) in experiment [14]; 209 nM (active) in experiment [15]. In addition, the Potency in experiment [16] is 469 nM (active); in [17] it was 2350 nM (active); in experiment [18], 1050 nM (active).
As to `CCCn1c(=O)c2[nH]c(-c3cnn(Cc4cccc(C(F)(F)F)c4)c3)nc2n(CC)c1=O`, the Potency in experiment [1] was 1660 nM (active); in experiment [5], 5900 nM (active); in experiment [14] it was 13200 nM (active); in [18], 16600 nM (active). In addition, the Potency entry in [3], in experiment [4], in experiment [6], in experiment [7] and in experiment [17] was “inactive” each time.
Consider `Cc1nc(Nc2n[nH]c3c2CN(C(=O)N[C@H](CN(C)C)c2ccccc2)C3(C)C)c2sccc2n1`, for which the Potency is 105 nM (active) in [1]; 13.2 nM (active) in experiment [3]; 46.9 nM (active) in [4]; 5.9 nM (active) in experiment [20]; 4180 nM (active) in [5]; 1660 nM (active) in experiment [6]. Besides, the Potency was 526 nM (active) in experiment [7]; 743 nM (active) in experiment [9]; 105 nM (active) in [11]; 2960 nM (active) in experiment [13]; 4690 nM (active) in [14]; 148 nM (active) in [16]. The Potency in [17] is 16600 nM (active); in [18] it was 2640 nM (active).
For the molecule `O=C(O)CO.[NH2-].[NH2-].[Pt+2]`, the Potency result in experiment [1], in experiment [4], in [19], in experiment [5], in experiment [6] and in experiment [7] was “inactive” throughout. The Potency result in [9], in experiment [10] and in experiment [17] was “inactive” in each case.

The record behind these values is PubChem BioAssay (NCATS).
